# Values joined by “and” are separate entries in the source; they are usually repeats but may differ in a detail not shown here. Equal entries are not always repeated. Results filed as inconclusive are left out. Entries that show only a call come without a potency. Active and inactive are the calls of the source. Unless noted, calls follow the shape of the dose curve; as a rule, active = well fitted curve in the direction sought with a large enough effect; inconclusive = small, poorly fitted or top-dose-only effect, or another doubt; inactive = no such curve, though single readings can be large; an effect the other way counts as inactive or inconclusive. Bridge positions count the residues as written; N and C are the ends. Square brackets hold non-standard residues; d marks the D form. Peptide text beside a SMILES is read from it. * marks the point of attachment. Octanoyl(6-Me) = CCC(C)CCCCC(=O)*; Dab = NCC[CH](N)C(=O)O
# Tests used:
# [1] = qHTS assay for small molecule disruptors of the mitochondrial membrane potential - 1 hr assay (AID 651754; calls by dose curve; also: nearly all actives have a fitted effect of over 35% in size)
# Summary of the method: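 HepG2, 2,000 cells/well, overnight attachment; cpd or DMSO 1 hr, 37C/5% CO2; Mito-MPS dye 30 min, 37C; fluorescence monomer (490/535) and aggregate (540/590).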
# [2] = S16 Schwann cell PMP22 intronic element beta-lactamase assay (AID 624044; calls by dose curve; also: nearly all actives have a fitted effect of over 15% in size; also: potency is read from the fitted curve at half-maximal effect)
# Summary of the method: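 Rat S16 Schwann cells with beta-Lac driven by a PMP22 intronic element, compound-treated 24 h at 37 °C. LiveBLAzer FRET B/G read: 460 nm normalized to potassium clavulanate vs DMSO; 535 nm FRET as viability; concentration-effect curves classified.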
# PC26 = experiment: qHTS profiling for inhibitors of Plasmodium falciparum proliferation (AID 504749); also: nearly all actives have a fitted effect of over 60% in size; also: potency is read from the fitted curve at half-maximal effect; settings: P. falciparum in erythrocytes, SYBR Green DNA, 72 h; series mostly up to 28.7 µM
# Summary of the method: (§1)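 Parasite proliferation within erythrocytes, 72 h exposure. Endpoint: SYBR Green I fluorescence after overnight lysis at room temperature. Controls: 0.29 uM artemisinin, DMSO.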
# CP217 = experiment: as above; settings: P. falciparum in erythrocytes, SYBR Green DNA, 72 h; series mostly up to 28.7 µM
# Summary of the method: as §1
# PC15 = experiment: as above; settings: P. falciparum in erythrocytes, SYBR Green DNA, 72 h; series mostly up to 28.7 µM
# Summary of the method: as §1
# [3] = molecular target: Estrogen receptor (Homo sapiens) (UniProt P03372); experiment: qHTS assay for small molecule agonists of estrogen receptor alpha signaling (AID 588514; calls by dose curve; also: nearly all actives have a fitted effect of over 70% in size)
# Sequence of Estrogen receptor (Homo sapiens) (P03372 whole entry, looked up): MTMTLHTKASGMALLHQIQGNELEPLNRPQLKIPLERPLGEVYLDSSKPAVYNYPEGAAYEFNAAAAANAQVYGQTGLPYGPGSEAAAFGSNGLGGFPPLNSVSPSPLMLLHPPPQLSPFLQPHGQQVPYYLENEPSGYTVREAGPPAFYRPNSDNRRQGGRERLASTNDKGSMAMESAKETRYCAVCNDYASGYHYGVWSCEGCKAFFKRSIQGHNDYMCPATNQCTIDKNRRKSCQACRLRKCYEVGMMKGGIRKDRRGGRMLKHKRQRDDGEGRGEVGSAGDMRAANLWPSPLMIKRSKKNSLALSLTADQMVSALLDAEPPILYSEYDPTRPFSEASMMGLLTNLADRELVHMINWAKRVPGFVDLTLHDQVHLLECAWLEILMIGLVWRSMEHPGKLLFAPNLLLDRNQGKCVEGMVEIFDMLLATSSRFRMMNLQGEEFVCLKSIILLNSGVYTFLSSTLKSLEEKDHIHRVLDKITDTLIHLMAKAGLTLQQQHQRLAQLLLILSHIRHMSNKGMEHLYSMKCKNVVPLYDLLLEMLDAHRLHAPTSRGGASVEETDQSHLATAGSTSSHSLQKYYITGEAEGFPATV
# Summary of the method: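 Cells were plated at 5000/well, incubated 4 hrs at 37 C, dosed with compound titration series, incubated 18 hrs at 37 C, loaded with CCF4 dye for 2 hrs at RT, then fluorescence was read.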
# [4] = qHTS assay for small molecule antagonists of peroxisome proliferator-activated receptor delta signaling (AID 588535; active = well fitted inhibition curve with a large enough effect in the signal ratio, with a control signal flat, not every such curve was filed as active; the % refers to the signal ratio;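 as to max response: cells co-treated with a PPAR-delta agonist as stimulator during compound exposure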); settings: HEK293T PPARd-UAS-bla, beta-lactamase FRET ratio, 18 h; 460 nm channel
# Summary of the method: (§2)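 Reporter: UAS-bla under PPAR-delta response element, HEK293T host. Medium: 2% charcoal/dextran FBS. Dosing: titration, 18 hrs, 37 C. Detection: CCF4, 2 hrs RT, 405 ex/460 and 530 em.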
# [5] = molecular target: Peroxisome proliferator-activated receptor delta (Homo sapiens) (UniProt Q03181); experiment: as above
# Sequence of Peroxisome proliferator-activated receptor delta (Homo sapiens) (Q03181 whole entry, looked up): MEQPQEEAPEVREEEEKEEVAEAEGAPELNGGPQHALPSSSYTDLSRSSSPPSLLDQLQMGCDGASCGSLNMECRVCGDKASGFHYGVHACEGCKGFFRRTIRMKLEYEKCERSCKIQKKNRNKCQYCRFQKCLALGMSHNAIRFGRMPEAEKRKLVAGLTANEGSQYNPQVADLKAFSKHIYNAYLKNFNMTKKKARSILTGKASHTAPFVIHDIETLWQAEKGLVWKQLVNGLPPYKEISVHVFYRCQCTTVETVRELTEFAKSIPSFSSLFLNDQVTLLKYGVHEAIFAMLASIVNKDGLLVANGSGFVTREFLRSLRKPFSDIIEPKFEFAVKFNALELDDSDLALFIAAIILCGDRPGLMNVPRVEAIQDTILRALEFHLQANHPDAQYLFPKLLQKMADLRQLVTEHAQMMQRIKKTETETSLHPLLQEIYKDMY
# Summary of the method: as §2
# 3D7 = experiment: qHTS profiling for inhibitors of Plasmodium falciparum proliferation (AID 504749); also: nearly all actives have a fitted effect of over 60% in size; also: potency is read from the fitted curve at half-maximal effect; settings: P. falciparum in erythrocytes, SYBR Green DNA, 72 h; series mostly up to 28.7 µM
# Summary of the method: as §1
# AS120 = experiment: as above; settings: P. falciparum in erythrocytes, SYBR Green DNA, 72 h; series mostly up to 28.7 µM
# Summary of the method: as §1
# CP185 = experiment: as above; settings: P. falciparum in erythrocytes, SYBR Green DNA, 72 h; series mostly up to 28.7 µM
# Summary of the method: as §1
# CP247 = experiment: as above; settings: P. falciparum in erythrocytes, SYBR Green DNA, 72 h; series mostly up to 28.7 µM
# Summary of the method: as §1
# CP252 = experiment: as above; settings: P. falciparum in erythrocytes, SYBR Green DNA, 72 h; series mostly up to 28.7 µM
# Summary of the method: as §1
# ECU = experiment: as above; settings: P. falciparum in erythrocytes, SYBR Green DNA, 72 h; series mostly up to 28.7 µM
# Summary of the method: as §1
# HB3 = experiment: as above; settings: P. falciparum in erythrocytes, SYBR Green DNA, 72 h; series mostly up to 28.7 µM
# Summary of the method: as §1
# ICS = experiment: as above; settings: P. falciparum in erythrocytes, SYBR Green DNA, 72 h; series mostly up to 28.7 µM
# Summary of the method: as §1
# N140 = experiment: as above; settings: P. falciparum in erythrocytes, SYBR Green DNA, 72 h; series mostly up to 28.7 µM
# Summary of the method: as §1
# P94_40 = experiment: as above; settings: P. falciparum in erythrocytes, SYBR Green DNA, 72 h; series mostly up to 28.7 µM
# Summary of the method: as §1
# TAB109 = experiment: as above; settings: P. falciparum in erythrocytes, SYBR Green DNA, 72 h; series mostly up to 28.7 µM
# Summary of the method: as §1
# [6] = molecular target: Nuclear receptor ROR-gamma (Homo sapiens) (UniProt P51449); experiment: qHTS assay for small molecule antagonists of the retinoid-related orphan receptor gamma (ROR-gamma) signaling pathway (AID 651802);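 also: CHO cells with doxycycline-induced ROR-gamma expression; luciferase reporter luminescence driven by ROR response element; nearly all actives have a fitted effect of over 60% in size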
# Sequence of Nuclear receptor ROR-gamma (Homo sapiens) (P51449 whole entry, looked up): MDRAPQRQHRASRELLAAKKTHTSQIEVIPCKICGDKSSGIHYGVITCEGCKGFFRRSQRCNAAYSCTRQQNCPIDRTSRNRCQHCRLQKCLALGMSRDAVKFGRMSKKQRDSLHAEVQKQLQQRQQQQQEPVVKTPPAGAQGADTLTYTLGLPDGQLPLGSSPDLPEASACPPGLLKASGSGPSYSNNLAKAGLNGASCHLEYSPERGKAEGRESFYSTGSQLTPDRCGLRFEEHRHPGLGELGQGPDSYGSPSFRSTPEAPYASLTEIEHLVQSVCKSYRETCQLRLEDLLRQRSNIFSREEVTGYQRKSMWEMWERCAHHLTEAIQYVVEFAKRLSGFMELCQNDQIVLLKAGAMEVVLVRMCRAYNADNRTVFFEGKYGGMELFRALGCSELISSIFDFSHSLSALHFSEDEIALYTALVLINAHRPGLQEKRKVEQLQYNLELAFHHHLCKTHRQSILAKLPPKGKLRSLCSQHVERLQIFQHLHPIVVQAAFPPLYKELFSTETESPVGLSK
# Summary of the method: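 CHO, TET-inducible ROR + RORE-LUC reporter, 1536-well qHTS. Compound pinned, doxycycline added, 16hr 37C/5% CO2. ONE-Glo, 30 min RT, luminescence; signal drop scored as antagonism.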
compound,measurement,setting,value
O=C1CCc2ccccc2O1,Potency,[1],inactive
Nc1nc(Cl)nc2c1ncn2C1CC(O)C(CO)O1 (configuration not stated),Potency,[2],3.55 µM (active)
same,Potency,PC26,inactive
O=NCc1ccc([N+](=O)[O-])o1,Potency,[2],inactive
same,Potency,CP217,inactive
same,Potency,PC15,inactive
Cc1cccc(O)c1,Potency,[3],inactive
same,max response,[4],-22.1% and -37.2%
same,Potency,[5],inactive
CC(=O)O[C@@]12CO[C@@H]1C[C@H](O)[C@@]1(C)C(=O)[C@H](O)C3=C(C)[C@@H](OC(=O)C(O)[C@@H](NC(=O)OC(C)(C)C)c4ccccc4)C[C@@](O)([C@@H](OC(=O)c4ccccc4)[C@H]21)C3(C)C (some centres not stated),Potency,3D7,0.0251 µM (active)
same,Potency,AS120,0.0282 µM (active)
same,Potency,CP185,0.0251 µM (active)
same,Potency,CP217,0.0447 µM (active)
same,Potency,CP247,0.0398 µM (active)
same,Potency,CP252,0.0178 µM (active)
same,Potency,ECU,0.0631 µM (active)
same,Potency,HB3,0.0794 µM (active)
same,Potency,ICS,0.112 µM (active)
same,Potency,N140,0.0891 µM (active)
same,Potency,P94_40,0.0355 µM (active)
same,Potency,PC15,5.62 µM (active)
same,Potency,PC26,0.0379 µM (active)
same,Potency,TAB109,0.0316 µM (active)
CCC(C)CCCCC(=O)NC(CCN)C(=O)NC(C(=O)NC(CCN)C(=O)NC1CCNC(=O)C(C(C)O)NC(=O)C(CCN)NC(=O)C(CCN)NC(=O)C(CC(C)C)NC(=O)C(Cc2ccccc2)NC(=O)C(CCN)NC1=O)C(C)O (configuration not stated) ({Octanoyl(6-Me)}-[Dab]T[Dab][Dab][Dab]FL[Dab][Dab]T; lactam 4-C; configuration not given here),Potency,[2],inactive
same,Potency,3D7,inactive
same,Potency,AS120,inactive
same,Potency,CP185,inactive
same,Potency,CP247,inactive
same,Potency,CP252,inactive
same,Potency,ECU,inactive
same,Potency,HB3,inactive
same,Potency,ICS,inactive
same,Potency,N140,inactive
same,Potency,P94_40,inactive
same,Potency,PC15,inactive
same,Potency,PC26,inactive
same,Potency,TAB109,inactive
Cc1cc(CC(C)CC(C)(C)C)n(O)c(=O)c1 (configuration not stated),Potency,[2],2.51 µM (active)
same,Potency,3D7,2 µM (active)
same,Potency,AS120,2.51 µM (active)
same,Potency,CP185,1.12 µM (active)
same,Potency,CP217,2.82 µM (active)
same,Potency,CP247,2.24 µM (active)
same,Potency,CP252,2.82 µM (active)
same,Potency,ECU,2.82 µM (active)
same,Potency,HB3,8.91 µM (active)
same,Potency,ICS,2.51 µM (active)
same,Potency,N140,1 µM (active)
same,Potency,P94_40,2.82 µM (active)
same,Potency,PC15,5.01 µM (active)
same,Potency,PC26,3.79 µM (active)
same,Potency,TAB109,2.24 µM (active)
O=S(=O)(O)c1ccccc1,max response,[4],1.28%
same,Potency,[5],inactive
same,Potency,[1],inactive
same,Potency,[6],inactive
CCN1/C(=C/C=C/C=C/c2sc3ccccc3[n+]2CC)Sc2ccccc21,Potency,3D7,2 µM (active)
same,Potency,AS120,5.01 µM (active)
same,Potency,CP185,3.98 µM (active)
same,Potency,CP217,4.47 µM (active)
same,Potency,CP247,4.47 µM (active)
same,Potency,CP252,3.98 µM (active)
same,Potency,ECU,4.47 µM (active)
same,Potency,HB3,2.24 µM (active)
same,Potency,ICS,1 µM (active)
same,Potency,N140,5.62 µM (active)
same,Potency,P94_40,3.98 µM (active)
same,Potency,PC15,4.47 µM (active)
same,Potency,TAB109,3.98 µM (active)
O[C@@H]([C@H](O)[C@@H](O)CBr)[C@@H](O)CBr,Potency,[3],inactive
same,Potency,[6],inactive
CCC(=O)O[C@@H](OP(=O)(CCCCc1ccccc1)CC(=O)N1C[C@H](C2CCCCC2)C[C@H]1C(=O)O)C(C)C (some centres not stated),Potency,3D7,inactive
same,Potency,AS120,inactive
same,Potency,CP185,inactive
same,Potency,CP217,inactive
same,Potency,CP247,inactive
same,Potency,CP252,inactive
same,Potency,ECU,inactive
same,Potency,HB3,inactive
same,Potency,ICS,inactive
same,Potency,N140,inactive
same,Potency,P94_40,inactive
same,Potency,PC15,inactive
same,Potency,PC26,inactive
same,Potency,TAB109,inactive
CC1(C)S[C@@H]2[C@H](NC(=O)COc3ccccc3)C(=O)N2[C@H]1C(=O)O,max response,[4],39.2%
same,Potency,[5],inactive
same,Potency,[2],inactive
same,Potency,3D7,inactive
same,Potency,AS120,inactive
same,Potency,CP185,inactive
same,Potency,CP217,inactive
same,Potency,CP247,inactive
same,Potency,CP252,inactive
same,Potency,ECU,inactive
same,Potency,HB3,inactive
same,Potency,ICS,inactive
same,Potency,N140,inactive
same,Potency,P94_40,inactive
same,Potency,PC15,inactive
same,Potency,PC26,inactive
same,Potency,TAB109,inactive
CC1CCC(C(C)C)C(OC(=O)c2ccccc2O)C1 (configuration not stated),Potency,[2],inactive
same,Potency,3D7,inactive
same,Potency,AS120,inactive
same,Potency,CP185,inactive
same,Potency,CP217,inactive
same,Potency,CP247,inactive
same,Potency,CP252,inactive
same,Potency,ECU,inactive
same,Potency,HB3,inactive
same,Potency,ICS,inactive
same,Potency,N140,inactive
same,Potency,P94_40,inactive
same,Potency,PC15,inactive
same,Potency,PC26,inactive
same,Potency,TAB109,inactive
O=C(O)c1ccccc1C(c1ccc(O)cc1)c1ccc(O)cc1,Potency,[3],inactive
same,max response,[4],8.38% and 8.06%
same,Potency,[5],inactive
same,Potency,[6],inactive
c1ccc2scnc2c1,Potency,[3],inactive
same,max response,[4],3.24%
same,Potency,[5],inactive
same,Potency,[1],inactive
same,Potency,[6],inactive
Cc1c(N=C=O)cccc1N=C=O,Potency,[3],inactive
same,Potency,[6],inactive
Cc1ccccc1C,Potency,[3],inactive
same,max response,[4],-3.07% and -4.26%
same,Potency,[5],inactive
same,Potency,[1],inactive
same,Potency,[6],inactive
Nc1ccc(S(=O)(=O)O)cc1,Potency,[3],inactive
same,Potency,[1],inactive
COC(=O)CCCCC(=O)OC,Potency,[3],inactive
same,max response,[4],25.3% and -0.778%
same,Potency,[5],inactive
same,Potency,[1],inactive
same,Potency,[6],inactive
CO[C@@H]1[C@@H](OC2OC(C)C(OC3CC(C)(O)C(OC(=O)CC(C)C)C(C)O3)C(N(C)C)C2O)[C@@H](CC=O)C[C@@H](C)C(=O)/C=C\C2O[C@H]2C[C@@H](C)OC(=O)C[C@H]1OC(C)=O (some centres not stated),Potency,[2],inactive
same,Potency,3D7,11.2 µM (active)
same,Potency,AS120,10 µM (active)
same,Potency,CP185,7.94 µM (active)
same,Potency,CP217,10 µM (active)
same,Potency,CP247,11.2 µM (active)
same,Potency,CP252,5.01 µM (active)
same,Potency,ECU,8.91 µM (active)
same,Potency,HB3,11.2 µM (active)
same,Potency,ICS,5.01 µM (active)
same,Potency,N140,8.91 µM (active)
same,Potency,P94_40,8.91 µM (active)
same,Potency,TAB109,3.98 µM (active)
O=C(O)c1ccc(O)cc1O,max response,[4],43.1%
same,Potency,[5],inactive
same,Potency,[1],inactive
same,Potency,[6],inactive
